Results: PubChem BioAssay AID463173 (ICCB-Longwood Screening Facility, Harvard Medical School, 2010)
Hit rate of the full screen: of about 52,000 compounds, about 4,300 (8.3%) were called active. No stated cut-off is given here; in the data, active means survival mostly below about 52% (no sharp cut-off); inactive means mostly above about 56%. The entries come from a sample that favours actives as a whole.

system: DeltatarO mutant; assay: growth inhibition of S. aureus wild type versus tarO mutant, primary screen, teichoic acid synthesis inhibitors, RN4220, OD600 (AID 463173); conditions: OD600, 18 h, stronger effect = lower value, screened at 18.75 µg/mL (by protocol)

Structure (SMILES)	survival
CCOc1ccc(C(=O)Nc2ccc(-c3nc4ccccc4s3)c(C)c2)cc1OCC	99% (inactive)
N#Cc1ccc(C(=O)Nc2ccc(Cl)c(-c3nc4cc(Cl)ccc4o3)c2)c(F)c1	28% (active)
Cc1ccc(NC(=O)c2cc(S(=O)(=O)NCCc3ccc(Cl)cc3)ccc2F)cc1	80% (inactive)
CC(=O)Nc1ccc(OCC(O)CN2CCN(c3ccc(C)c(Cl)c3)CC2)cc1 (stereo not drawn)	76% (inactive)
CN(C)c1ccc(/C=N/NC(=O)c2ccccc2)cc1	95% (inactive)
COc1ccc(Nc2nnc(-n3nc(C)cc3C)c3ccccc23)cc1	85% (inactive)
CCOc1ccc(CNC(=O)Cc2ccc(NC(=O)N3CCCCc4ccccc43)cc2)cc1OC	85% (inactive)
CCc1nc(C)cn1S(=O)(=O)c1ccc(Cl)c(Cl)c1OC	71% (inactive)
CCOc1ccc(S(=O)(=O)N(CC(=O)NCc2ccccc2OC)c2ccccc2)cc1	37% (active)
CCc1ccc(NC(=O)Cn2c(=O)c3cccn3c3ccccc32)cc1	56% (inactive)
O=C(c1cn(CCOc2ccc(Cl)cc2)c2ccccc12)C1CCCCC1	14% (active)
COc1ccc(CCCc2nnc(SCC(=O)Nc3ccc(OC)cc3)o2)cc1	65% (inactive)
Cc1ccc(C(=O)CSc2nc3cc(C(=O)NC4CCCC4)ccc3c(=O)n2CC2CCCO2)cc1 (stereo not drawn)	101% (inactive)
COCCn1c(C)cc(O)c(C(c2ccc(F)cc2)N2CCN(c3ccccc3)CC2)c1=O (stereo not drawn)	47% (active)
COc1cccc(Cn2nnc(C(=O)NCc3ccc(Cl)cc3Cl)c2N)c1	71% (inactive)
O=C(Nc1sc2c(c1C(=O)NCc1ccccc1)CCCC2)c1cc(=O)c2ccccc2o1	67% (inactive)
Cc1cc(C)c(NC(=O)Cn2c(=O)c3cccn3c3ccccc32)c(C)c1	51% (inactive)
CCOc1ccc(C(=O)OCc2cc(=O)n3nc(C4CC4)sc3n2)cc1	80% (inactive)
CCC(Sc1nc2nccnc2c(=O)n1Cc1ccc(C)cc1)C(=O)NC1CCCCC1 (stereo not drawn)	39% (active)
CCNC(=O)c1cnc2c(-c3ccccc3)c(C)nn2c1C	8% (active)
O=C(Cn1c(SCC(=O)Nc2ccc(F)cc2)nc2ccccc21)NCc1ccc(F)cc1	91% (inactive)
COc1ccc2cc(C(=O)NCc3ccc4c(c3)CCN4C(=O)c3ccc(F)cc3)[nH]c2c1	86% (inactive)
O=C(c1ccc2c(c1)OCO2)c1cn(Cc2ccc(F)cc2)c2ccccc2c1=O	68% (inactive)
COc1ccc(S(=O)(=O)NCCc2sc3nc(-c4ccc(C)cc4)nn3c2C)cc1F	72% (inactive)
Cc1cn(S(=O)(=O)c2ccc(F)c(Cl)c2)cn1	91% (inactive)
COc1ccc(CCNC(=O)c2cc(=O)[nH]c3ccc(S(=O)(=O)N4CCCCC4C)cc23)cc1OC (stereo not drawn)	117% (inactive)
N#CC1=C(N)N(c2ccc(Cl)cc2)C2=C(C(=O)CCC2)C1c1cc(CN2CCOCC2)cs1 (stereo not drawn)	59% (inactive)
COC(=O)c1scc(-c2ccc(C)cc2)c1S(=O)(=O)N1CCN(c2ccc(OC)cc2)CC1	60% (inactive)
